Measurements from PubChem BioAssay (NCI).
The panel holds about 79,000 compounds, 15% with a hit somewhere; the sample as a whole holds those more often. Values without a mark were called inactive. Active and inactive are the calls of the source. Rule as the data show it: active = growth inhibition above about 70%; inactive = the rest.

Legend:
[1] = NCI Yeast Anticancer Drug Screen. Data for the rad50 strain (AID 155);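 also: 0% = growth of vehicle-only cultures of the same strain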; settings: S. cerevisiae rad50 strain growth inhibition; at 50.0 µM; active compounds read high
In short: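 Compounds were tested on a yeast strain with an engineered DNA damage repair alteration; the reported value is growth inhibition normalised to vehicle treatment.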

[2] = NCI Yeast Anticancer Drug Screen. Data for the mec2-1 strain (AID 157); settings: S. cerevisiae mec2-1 strain, at 50.0 µM, active compounds read high
In short: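 Cells of the genetically defined mec2-1 yeast strain are incubated with test compound. Inhibition of growth is calculated against vehicle-treated controls.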

[3] = NCI Yeast Anticancer Drug Screen. Data for the sgs1 mgt1 strain (AID 161);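 also: 0% = growth of cultures given vehicle only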; settings: S. cerevisiae sgs1 mgt1 strain, at 50.0 µM, active compounds read high
In short: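 Mutant yeast exposed to compound; growth scored against vehicle-only wells.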

[4] = NCI Yeast Anticancer Drug Screen. Data for the cln2 rad14 strain (AID 165);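 also: 0% = growth equal to vehicle treated cultures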; settings: S. cerevisiae cln2 rad14 strain, at 50.0 µM, active compounds read high
In short: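 The screen exposed genetically defined yeast (cln2 rad14) to test compounds and scored growth inhibition relative to vehicle-treated controls.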

[5] = NCI Yeast Anticancer Drug Screen. Data for the bub3 strain (AID 167); settings: S. cerevisiae bub3 mutant strain, at 50.0 µM, active compounds read high
In short: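 Growth of a checkpoint-deficient yeast mutant is measured after compound exposure. Values represent inhibition relative to vehicle.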

[6] = NCI Yeast Anticancer Drug Screen. Data for the mlh1 rad18 strain (AID 175); settings: S. cerevisiae mlh1 rad18 strain growth inhibition; at 50.0 µM; active compounds read high
In short: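 Compound-treated yeast growth, normalised to vehicle controls. Strain bears defined DNA repair mutations.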

| Structure (SMILES) | growth inhibition [1] | growth inhibition [2] [%] | growth inhibition [3] [%] | growth inhibition [4] [%] | growth inhibition [5] [%] | growth inhibition [6] |
| --- | --- | --- | --- | --- | --- | --- |
| O=C1C[CH]([Ge](=[O])[O][Ge](=[O])[CH]2CC(=O)NC(=O)N2)NC(=O)N1 (centres undefined) | 43.9% | 18.2 | 25.1 | 16.6 | -5.3 | 22.1% |
| CC(=O)OCC1OC(n2ncnc2CBr)C(OC(C)=O)C(OC(C)=O)C1OC(C)=O (centres undefined) | 30% | -3.4 | 12.4 | 8.45 | -4.8 | 10.6% |
| CC1(C)CC2(C)OC3(C)CC(C)(C)OC3(C)OC2(C)O1 (centres undefined) | 0.05% | 6.45 | 8.55 | -34.2 | 22.4 | -10.3% |
| O=S(=O)(Cc1ccccc1)C(I)c1ccccc1 (centres undefined) | 82.2% (active) | 55.9 | 65.5 | 51 | 60.7 | 73% (active) |
| O=C(O)CNC(=O)C(Cc1ccccc1)NC(=O)CNC(=O)C(CSC(c1ccccc1)c1ccccc1)NC(=O)C(CSC(c1ccccc1)(c1ccccc1)c1ccccc1)NC(=O)OCc1ccccc1 (centres undefined) | -0.75% | 27 | 23.4 | -17.2 | -9.55 | 44.1% |
| COc1cc(-c2cc(=O)c3c(O)c(OC)c(OC)c(OC)c3o2)ccc1O | 23.4% | 10.2 | -14.8 | 28.4 | 13.1 | 14.9% |
| Cn1c2ccccc2c2nnc(N/N=C/c3cccs3)nc21 | -15.6% | -9.2 | -9.6 | -32.2 | -10.6 | 10.7% |
| CC(=O)c1ccc2c(Br)ccc3c2c1CC3 | 12.3% | 10.3 | 4.25 | 10.4 | 16.1 | 9.55% |
| COc1cc(OC)c(OC)cc1/C=C/c1cc[n+](C)c2ccccc12 | 9.1% | -6.35 | 11.6 | -0.8 | 4.95 | 8.05% |
| CCCCNC(=O)c1c(Cl)c(Cl)c(Cl)c(Cl)c1C(=O)O | 37.3% | 17.1 | 4.85 | 17.5 | 16.5 | 28.2% |
| CC1(C)CCCC/C1=N\Nc1ccc([N+](=O)[O-])cc1[N+](=O)[O-] | -29.2% | 5.2 | -2.8 | -22.2 | 1.1 | 22.1% |
| COc1c(OC2OC(CO)C(O)C(O)C2O)cc2c(c1OC)-c1ccc(OC)c(=O)cc1C(NC(C)=O)CC2 (centres undefined) | 13.8% | 8.75 | 10.8 | 11.7 | 19 | 20.4% |
| O=c1cn[nH]c2c(Br)cc(Br)cc12 | 12% | -0.3 | -1.6 | 2.65 | -9.9 | 16.4% |
| CN1C(=O)C(=C2CCCCC2)SC1=S | 0.55% | 7.8 | -11.6 | -4.3 | 2.8 | 2.15% |
| Cn1c(=O)c2n[nH]nc2n(C)c1=O | 7.25% | -0.5 | -0.35 | -11.7 | -14.8 | 15.8% |
| N#Cc1nc[nH]c1C(N)=O | -2.4% | 0.25 | -14.2 | 11.8 | 11 | 6.25% |
| CC(=O)Nc1ccc(S(=O)(=O)N=S(C)C)cc1 | -10.8% | -9.05 | -24.9 | -21.6 | -40 | 13.8% |
| O=C(O)c1ccccc1-c1ccccc1C(=O)Nc1ccc2c(c1)[nH]c(=O)c1ccccc12 | -13.8% | -3.85 | -21.8 | 46.9 | -15.8 | -22.3% |
| O=C(O)c1c(-c2ccc(Cl)cc2)c(-c2ccc(Cl)cc2)nn(CCO)c1=O | 33.8% | 25.8 | 33.4 | 7.4 | 1.5 | 35.6% |
| COc1cnc2cc(C(=O)O)c3ccccc3c2c1 | 40.5% | 9.7 | 13.2 | 23.1 | -1.15 | 29.1% |
| CC1=C(CC2C(=O)N(c3ccccc3)S(=O)(=O)NC2C)C(=O)N(c2ccccc2)S(=O)(=O)N1C (centres undefined) | 20.1% | 4 | -14 | -17.1 | -1.65 | 8.5% |
| CC(=O)NC(C)C#N (centres undefined) | -15.4% | -14.1 | -0.2 | -4 | -8.7 | 5.55% |

| Structure (SMILES) | growth inhibition [1] | growth inhibition [2] [%] | growth inhibition [3] [%] | growth inhibition [4] [%] | growth inhibition [5] [%] | growth inhibition [6] |
| --- | --- | --- | --- | --- | --- | --- |
| CC(=O)OC1C[C@H]2C(OC(=O)c3ccccc3)C3C4(OC(C)=O)COC4C[C@H](OC(C)=O)[C@@]3(C)C(OC(C)=O)[C@H](OC(C)=O)C(=C1C)C2(C)C (some centres undefined) | 41.2% | 22.6 | 31.7 | 28.9 | 26.4 | 35.2% |
| COc1ccc2c(c1)CCC(c1nc3ccc(C)cc3[nH]c1=O)C2=O (centres undefined) | 7.95% | 8.5 | 7.95 | 9.1 | -4.65 | 22.6% |
| CN(C)CCC(O)(c1ccccc1)C(O)(CCN(C)C)c1ccccc1 (centres undefined) | -3.15% | -14.8 | -8.45 | -8.85 | -13.8 | -16.4% |
| Cc1ccc(N=C2C(=Nc3ccc(C)cc3)N(c3ccc(C)cc3)C(=S)N2C(=O)c2ccccc2)cc1 | -5.4% | -27.1 | 7.9 | 26.3 | -29.6 | -13.1% |
| CCCCOP(=O)(OCCCC)/C(C#N)=C/c1ccc(C)o1 | -21.2% | -40.8 | -4.85 | -35.4 | -4.7 | 10.1% |
| COc1ccc(NC(=O)NCc2cccc(Cl)c2)cc1 | 2.6% | 35.4 | 32 | -8.4 | -9.15 | 44.1% |
| CC(=O)OCC(OC(C)=O)C(OC(C)=O)C(OC(C)=O)C(O)CO (centres undefined) | -0.55% | 18.8 | 15.4 | -6 | 24.6 | -4.45% |
| NS(=O)(=O)c1ccc(NC(NC(=O)C(C(F)(F)F)C(F)(F)F)(C(F)(F)F)C(F)(F)F)cc1 | 16.6% | 15.1 | -6.2 | -8.25 | 5.15 | -0.8% |
| CCOc1ccccc1NC(C)=O | -6.5% | 6.1 | 2.2 | -13.4 | -14.6 | -0.75% |
| O=C1c2ccccc2C(=O)N1CCn1nc(-c2ccccc2)cc(-c2ccccc2)c1=O | 1.85% | -2.35 | -25.5 | 7.9 | 39 | -8.6% |
| CC(NC(=O)C(C)(C)C)c1ccc2c(c1)OCCO2 (centres undefined) | -4.45% | -11.3 | 6.6 | -3.7 | 4.3 | 2.85% |
| O=C(c1cccc([N+](=O)[O-])c1)c1cccs1 | 6.6% | -7.2 | -9.05 | 4.3 | -5.2 | -4.05% |
| Cc1cc2c(=O)cc(-c3ccc(C(F)(F)F)cc3)oc2c(C(=O)O)c1C | -34.6% | -3.8 | -2.3 | 13.1 | 0.4 | 12.8% |
| Nc1ccc(I)cc1 | -10.8% | -4.05 | -34.6 | -20.8 | -23.2 | -22.1% |
| Cc1cc(=O)[nH]c(Nc2nc3ccccc3[nH]2)n1 | 1.1% | -0.75 | 6.7 | 20.8 | -1.4 | 5.9% |
| CCN(CC(O)COc1ccc2c(c1)[n+]([O-])nc(N)[n+]2[O-])C(C)=O (centres undefined) | 46.5% | 38 | 40.3 | 38.9 | 31 | 38.8% |
| CC(=O)NC(CSC1=C2NC(=O)\C=C/C=C/C=C\C(C)C(O)CC(=O)/C(C)=C\CC(O)/C=C/C(C)C(O)C(C)C=C(C)C(=O)c3c(O)c(C)cc(c3C1=O)C2=O)C(=O)O (centres undefined) | 1.1% | 7.95 | 36.6 | 23.3 | 15.4 | 8.45% |
| Cc1nc[nH]c1[N+](=O)[O-] | -6.6% | -11 | -10 | 2.2 | -0.85 | -12.7% |
| C=Nc1ccc([N+](=O)[O-])cc1 | 6.9% | 10.2 | -1.3 | 14.6 | -4.75 | 26.3% |
| C[S+]1Cc2nc3ccccc3n2C1c1c(F)cccc1F (centres undefined) | 4.65% | -19.2 | -1.75 | 12.8 | -14.7 | 2.35% |
| Clc1ccc2c(c1)C(Nc1cc3c4ccccc4ccc3c3ccccc13)c1cc(Cl)cc(Cl)c1-2 (centres undefined) | 51.2% | -1.25 | 22.6 | 21.1 | 9.3 | 12.2% |
| Nc1ccc(S(=O)(=O)n2cccc2)cc1 | -8.9% | 1.2 | -19.9 | -6.4 | -9.25 | -10.5% |
